Reference: PubChem BioAssay AID686978 (National Center for Advancing Translational Sciences (NCATS), 2013)
“And” between values parts separate entries of the source, which are not always exact repeats. Equal values may be shown once. About 64,000 (15%) of roughly 420,000 compounds were called active. Inconclusive results (about 27%) are left out. Calls follow the shape of the dose curve; as a rule, active = well fitted inhibition curve with a large enough effect; inconclusive = small, poorly fitted or top-dose-only effect; inactive = flat fitted curve, though single readings scatter. Only a sample is shown.

Experiment: qHTS for Inhibitors of human tyrosyl-DNA phosphodiesterase 1 (TDP1): qHTS in cells in absence of CPT; also: nearly all actives have a fitted effect of over 55% in size
Settings: DT40 Tdp1-/- hTDP1 cells, no CPT, ATP luminescence, 48 h; activity change, negative = growth inhibition: at 46.2 µM (top of the series)
How it was run: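 Seeded 400 DT40-hTDP1 cells/well (vehicle DMSO, no 20 nM CPT); pinned compounds; ≥48 hr at 37 °C; CellTiter-Glo luminescence as viability measure.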
% is scaled to controls: 0 for no effect and ±100 for the full control effect; potency is read from the fitted curve at half-maximal effect.

SMILES | activity change, negative = growth inhibition | Potency
CSc1ccc(CNCCN2CCOCC2)cc1 | -16.9% (inactive) | 
O=C(Nc1nc(-c2cccnc2)cs1)c1ccccc1F | 3.03% (inactive) | 
CCCNC(=O)c1c(N)n(-c2ccc(S(N)(=O)=O)cc2)c2nc3ccccc3nc12 | -11.3% (inactive) | 
CCC(Cc1ccccc1)NC(=O)C1CCCCC1 (configuration not stated) | -2.07% (inactive) | 
CN1C(=O)/C(=N/OC(=O)c2ccccc2Br)c2ccccc21 | -28.5% (inactive) | 
CN(C(=O)COC(=O)CCCc1c[nH]c2ccccc12)c1c(N)n(Cc2ccccc2)c(=O)[nH]c1=O | 16.9% (inactive) | 
COc1cccc(CNC(=O)CN2C(=O)NC(Cc3ccccc3)(c3ccccc3)C2=O)c1 (configuration not stated) | -3.32% (inactive) | 
CCCc1cc(=O)oc2c(C)c(O)c(CN3CCCCC3)cc12 | -0.456% (inactive) | 
CN1OC[C@@H]2CN(C(=O)c3cccnc3)[C@H](c3ccc(N4CCCCC4)cc3)C[C@@H]21 | 12.5% (inactive) | 
Cc1ccc(N=C2SCCCN2C(=O)c2cccc(N3C(=O)CCC3=O)c2)cc1Cl | -7.58% (inactive) | 
Cc1ccc(C)c(N2CCN(S(=O)(=O)c3ccc4c(c3)oc(=O)n4C)CC2)c1 | -8.78% (inactive) | 
Cc1ccc(C(=O)NC(=S)NCCN2CCOCC2)cc1 | -6.71% (inactive) | 
COc1ccc(C(=O)NC2CCN(C(=S)Nc3ccccc3)CC2)cc1 | -19.5% (inactive) | 
S=c1[nH]nc2c3c4c(sc3ncn12)CCCC4 | -22.7% (inactive) | 
CCCCc1nc(NCCN)c(C#N)c2c1CSC(C)(C)C2 |  | 20.6 µM (active)
N#CC1=C(N)OC2=C(C(=O)CCC2)C1C1CC=CCC1 (configuration not stated) | -29% (inactive) | 
COC(=O)[C@H](C)NC(=O)Nc1ccc(OC(F)(F)F)cc1 | -1.87% (inactive) | 
Fc1ccc(N2CCN(Cc3cnc(Oc4ccc(Br)cc4)s3)CC2)cc1 | -18.2% (inactive) | 
CS(=O)(=O)N1CCC2(CCN(c3ccncc3)CC2)CC1 | -21.5% (inactive) | 
O=C(CSc1nnc2n1CCCN2)c1ccccc1 | 17.1% (inactive) | 
COc1ccc(C(=O)NNC(=S)NC(=O)c2ccccc2)cc1 |  | 16.4 µM (active)
COc1ccc(Cl)cc1C(=O)NCC#N | -11.5% (inactive) | 
Cc1cccc(NC(=O)CN2C(=O)CNC2=O)c1 | -8.76% (inactive) | 

SMILES | activity change, negative = growth inhibition | Potency
Cc1c(Cl)cnc(NC(=O)COC(=O)c2ccc(S(=O)(=O)NCc3ccco3)cc2)c1Cl | -8.95% (inactive) | 
CC(NS(=O)(=O)c1ccccc1)c1n[nH]c(=S)n1-c1ccccc1 (configuration not stated) | -1.17% (inactive) | 
Nc1ccc(C(=O)OCC(=O)NC2CCCc3ccccc32)cc1[N+](=O)[O-] (configuration not stated) | -10.2% (inactive) | 
CC/C(=N\O)C(C)(C)/[N+]([O-])=C/c1ccc(Br)cc1 | 0.798% (inactive) | 
Cc1cccc(-n2c(O)c(C=Nc3ccccc3N)c(=O)[nH]c2=O)c1 | -6.79% (inactive) | 
Cc1cccc(C)c1Nc1c(-c2ccccc2O)nc2ncccn12 |  | 18.4 µM (active) and 23.1 µM (active)
Cc1ccc(-c2ccc(=O)n(CC(=O)NCCCN3CCCCC3)n2)cc1 | -4.15% (inactive) | 
Fc1ccc(-c2ccc(CNCc3ccccn3)o2)cc1Cl |  | 20.6 µM (active)
CCC(=O)N(C)C(c1ccccc1Cl)c1nnnn1-c1c(C)cccc1C (configuration not stated) |  | 18.4 µM (active)
O=[N+]([O-])c1ccc(N2CCN(c3ccc(F)cc3)CC2)cn1 | -4.53% (inactive) | 
CCN(CCCNC(=O)CCn1c(=O)[nH]c2ccsc2c1=O)c1ccccc1 | -5.18% (inactive) | 
COc1ccc(Cc2nc3ccc(C(=O)N4CCC(N(C)C)C4)cc3o2)cc1 (configuration not stated) | 9.41% (inactive) | 
Cc1nc(NCc2ccccc2)c(C(N)=O)c2c1COC(C)(C)C2 | -11.4% (inactive) | 
COc1ccc(NC(=S)Nc2ccc(S(N)(=O)=O)cc2)c(C)c1 | -13.9% (inactive) | 
CCC(C)[C@H](NC(=O)N1CCn2c1nc1ccccc12)C(=O)NCc1ccc(OC)cc1 (some centres not stated) |  | 16.4 µM (active)
CCCc1cc(=O)n2[nH]c(SCc3ccccc3)nc2n1 | -7.3% (inactive) | 
Cc1ccc(COc2ccc(/C=N/NC(=O)CN3CCCCC3)cc2)cc1 | -30% (inactive) | 
COC(=O)c1ccc(C2C(Oc3ccccc3C)C(=O)N2CCc2ccc(OC)c(OC)c2)cc1 (configuration not stated) |  | 14.6 µM (active)
CC1=NNC(=O)C1Cc1c(Cl)cccc1Cl (configuration not stated) | -29% (inactive) | 
CCOC(=O)CSc1nc2c(c(=O)n(C)c(=O)n2C)n1Cc1ccccc1F | -23.5% (inactive) | 
COc1ccc(OC)c(/C(C)=N\NC(=O)c2cc3cc(Cl)ccc3n2C)c1 |  | 4.61 µM (active)
Cn1c(=O)c(Sc2ccc(Cl)cc2)c(O)c2ccccc21 | -22.1% (inactive) | 
CC(NC(=O)c1cc(=O)[nH]c2ccccc12)c1ccc(F)cc1F (configuration not stated) | -17.3% (inactive) | 

SMILES | activity change, negative = growth inhibition | Potency
COc1ccc(N2C(=O)CCC(C(=O)Nc3ccccn3)C2c2ccc(OC)c(OC)c2)cc1 (configuration not stated) | -20.8% (inactive) | 
CN(CCC(=O)Nc1cc(S(=O)(=O)N(C)C)ccc1Cl)CC(=O)Nc1ccc(F)cc1 | -29.5% (inactive) | 
Cc1c(C)c2ccc(OCC(=O)N3CCN(c4cccc(Cl)c4)CC3)cc2oc1=O |  | 10.3 µM (active)
CCN(C(=O)CSc1nnc2ccccn12)C1CCS(=O)(=O)C1 (configuration not stated) | 6.51% (inactive) | 
O=C(CN1CCOCC1)Nc1ccccc1 | -2.99% (inactive) | 
CC(C)(O)C#Cc1ccc(C(=O)N2CCC(C(N)=O)(N3CCCCC3)CC2)cc1 | -1.61% (inactive) | 
COc1ccc(-n2cc(CNC3CCOCC3)c(-c3cccc(F)c3)n2)cc1 |  | 20.6 µM (active)
CCOC(=O)c1c(NC(=O)c2cc(CC)on2)sc(C(C)=O)c1C | 4.96% (inactive) | 
COc1ccc(OC)c(S(=O)(=O)Nc2ccccc2F)c1 | -7.95% (inactive) | 
COc1ccc(-c2csc(Nc3ccc(O)cc3)n2)cc1 |  | 6.51 µM (active)
Cn1cnc([N+](=O)[O-])c1Sc1n[nH]c(N)n1 | -15% (inactive) | 
Cc1noc(C)c1C(=O)N1CCC1(C)C(=O)NS(=O)(=O)c1ccc(C#N)cc1 (configuration not stated) | 10.2% (inactive) | 
CC1CN(S(=O)(=O)c2cccc(C(F)(F)F)c2)CN1C(=O)N1CCOCC1 (configuration not stated) | 1.17% (inactive) | 
CCCCCn1c(CCCNC(=O)c2ccccc2OC)nc2ccccc21 |  | 18.4 µM (active)
CCC(CC)c1nnc(NC(=O)/C=C/c2ccco2)s1 | -3.52% (inactive) | 
O=C1c2ccccc2S(=O)(=O)N1CC(O)Cn1c2ccccc2c2ccccc21 (configuration not stated) | -9.56% (inactive) | 
COc1cc(/C=C2/C(=O)NN(c3ccc(F)cc3)C2=O)cc([N+](=O)[O-])c1O | -2.19% (inactive) | 
CCOC(=O)N1CCN(Cc2nc3cc(NC(C)=O)ccc3n2C)CC1 | 0.858% (inactive) | 
COC(=O)[C@@H]1C[C@@]2(O)[C@H](O)[C@H](O)[C@H](O)C[C@H]2N1Cc1ccc(C(C)(C)C)cc1 | 4.36% (inactive) | 
Cc1c(-c2cccc(Cl)c2)nc2ccccc2c1C(=O)OCC(=O)N(C)C1CCS(=O)(=O)C1 (configuration not stated) | -18.4% (inactive) | 
O=C(C1CCCO1)N1CCC(c2nc3ccccc3[nH]2)CC1 (configuration not stated) | -4.09% (inactive) | 
